Measured values as given in PubChem BioAssay (EPA / NIEHS).
Several values for one entry are separate records, joined by “and”; a condition that tells them apart may be missing. Equal values may be shown once. Results filed as inconclusive are left out. Where a structure was tested more than once in an assay, its records may differ in their call. Activity calls are given as the source filed them. Rule for the calls, unless noted: active = hit-call score of the fitted dose curve at least 0.9, where 1 is the maximum; inconclusive = response in the unintended direction; inactive = score below 0.9.

Assays:
[1] = target: Bile acid receptor (Homo sapiens) (UniProt Q96RI1); experiment: ATG_IR1_CIS: Attagene CIS-FACTORIAL HepG2 Assay for human Nuclear Receptor Subfamily 1 Group H Member 4 (NR1H4), IR1 submotif (AID 2282946; active = hit-call score of the fitted dose curve at least 0.9, where 1 is the maximum; inactive = score below 0.9); conditions: IR1 reporter transcription, actives raise or lower the signal
How it was run: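 HepG2 cells transiently transfected with multiplexed cis-element reporter units read endogenous transcription factor activity. After 24 h compound exposure, reporter mRNA was quantified by RT-PCR, fluorescent labelling, HpaI digestion and capillary electrophoresis; bidirectional fitting versus DMSO baseline.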

[2] = target: Nuclear receptor subfamily 1 group I member 3 (Homo sapiens) (UniProt Q14994); experiment: ATG_CAR_TRANS: Attagene TRANS-FACTORIAL HepG2 Assay for human Constitutive Androstane Receptor (CAR) (AID 2282969); conditions: HepG2 Attagene TRANS-FACTORIAL CAR reporter;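 note: activators raise reporter mRNA above DMSO so AC50 marks induction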
Sequence of Nuclear receptor subfamily 1 group I member 3 (Homo sapiens) (Q14994 whole entry, looked up, the tested form may be a part): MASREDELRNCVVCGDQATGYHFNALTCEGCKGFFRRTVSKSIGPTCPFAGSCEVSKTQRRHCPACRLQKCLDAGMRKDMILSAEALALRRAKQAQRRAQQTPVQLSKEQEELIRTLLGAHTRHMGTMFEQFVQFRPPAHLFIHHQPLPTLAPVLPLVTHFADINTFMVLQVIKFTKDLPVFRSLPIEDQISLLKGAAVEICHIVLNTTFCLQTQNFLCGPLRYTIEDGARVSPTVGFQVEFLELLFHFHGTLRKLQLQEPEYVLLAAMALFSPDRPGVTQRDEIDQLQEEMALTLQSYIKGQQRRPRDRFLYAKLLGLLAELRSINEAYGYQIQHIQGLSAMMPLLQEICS
How it was run: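 Signal is reporter mRNA induction relative to DMSO, measured 24 h after dosing by RT-PCR with fluorescent primer extension and capillary electrophoresis. Human HepG2 liver cells carried transiently transfected chimeric NR-Gal4/GAL4-UAS reporter constructs.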

[3] = ATG_M_19_TRANS: Attagene TRANS-FACTORIAL HepG2 Assay for M19 Transcription Factor (Internal Marker) (AID 2282974); conditions: HepG2 Attagene TRANS-FACTORIAL M19 internal marker reporter
How it was run: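 Gain-of-signal in reporter mRNA, relative to DMSO, was scored from capillary electrophoresis fluorescence. HepG2 cells carried transiently transfected multiple reporter transcription units and were incubated with test chemicals for 24 h.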

[4] = target: Oxysterols receptor LXR-alpha (Homo sapiens) (UniProt Q13133); experiment: ATG_LXRa_TRANS: Attagene TRANS-FACTORIAL HepG2 Assay for human Liver X Receptor alpha (LXRa) (AID 2282980); conditions: HepG2 Attagene TRANS reporter, LXRa transactivation
Sequence of Oxysterols receptor LXR-alpha (Homo sapiens) (Q13133 whole entry, looked up, the tested form may be a part): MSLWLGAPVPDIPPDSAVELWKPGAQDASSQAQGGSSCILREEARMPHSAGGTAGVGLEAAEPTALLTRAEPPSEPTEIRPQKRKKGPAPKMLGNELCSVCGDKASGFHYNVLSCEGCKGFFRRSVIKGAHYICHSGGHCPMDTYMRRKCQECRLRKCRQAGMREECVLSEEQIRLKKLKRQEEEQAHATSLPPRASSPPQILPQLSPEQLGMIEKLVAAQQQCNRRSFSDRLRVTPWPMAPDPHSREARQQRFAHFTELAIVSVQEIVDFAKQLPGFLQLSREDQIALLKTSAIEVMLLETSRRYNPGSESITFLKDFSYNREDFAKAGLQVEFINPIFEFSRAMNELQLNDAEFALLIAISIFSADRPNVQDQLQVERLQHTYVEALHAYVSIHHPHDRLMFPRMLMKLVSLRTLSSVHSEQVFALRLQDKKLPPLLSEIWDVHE
How it was run: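 Read-out: reporter transcript levels by RT-PCR plus capillary electrophoresis, fluorescence intensity. Transiently transfected HepG2, exogenous NR-GAL4 chimera, GAL4-UAS reporters; 24 h compound exposure. Activity = increase over DMSO negative control.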

[5] = target: Oxysterols receptor LXR-beta (Homo sapiens) (UniProt P55055); experiment: ATG_LXRb_TRANS: Attagene TRANS-FACTORIAL HepG2 Assay for human Liver X Receptor beta (LXRb) (AID 2282981); conditions: HepG2 Attagene TRANS GAL4-LXRb reporter, mRNA
Sequence of Oxysterols receptor LXR-beta (Homo sapiens) (P55055 whole entry, looked up, the tested form may be a part): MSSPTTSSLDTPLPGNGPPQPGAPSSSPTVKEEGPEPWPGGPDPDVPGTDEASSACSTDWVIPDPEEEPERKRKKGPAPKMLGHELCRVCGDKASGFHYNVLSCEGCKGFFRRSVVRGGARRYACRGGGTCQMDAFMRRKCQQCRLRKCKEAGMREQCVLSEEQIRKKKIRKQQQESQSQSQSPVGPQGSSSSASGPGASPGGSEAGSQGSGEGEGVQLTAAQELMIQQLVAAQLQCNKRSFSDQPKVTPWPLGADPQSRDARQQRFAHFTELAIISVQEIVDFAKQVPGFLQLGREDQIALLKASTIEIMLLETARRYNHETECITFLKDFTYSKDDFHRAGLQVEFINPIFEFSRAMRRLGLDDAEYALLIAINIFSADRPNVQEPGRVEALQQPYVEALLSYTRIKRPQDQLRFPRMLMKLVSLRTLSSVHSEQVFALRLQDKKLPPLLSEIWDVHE
How it was run: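 After 24 h chemical treatment of transfected HepG2 cells carrying exogenous NR-Gal4 chimeras, reporter mRNA was quantified by fluorescent RT-PCR and capillary electrophoresis; activity taken as increase over DMSO controls.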

[6] = target: Nuclear receptor subfamily 4 group A member 2 (Homo sapiens) (UniProt P43354); experiment: ATG_NURR1_TRANS: Attagene TRANS-FACTORIAL HepG2 Assay for human Nuclear Receptor Related Protein 1 (NURR1) (AID 2282985); conditions: HepG2 Attagene TRANS reporter, mRNA readout
Sequence of Nuclear receptor subfamily 4 group A member 2 (Homo sapiens) (P43354 whole entry, looked up, the tested form may be a part): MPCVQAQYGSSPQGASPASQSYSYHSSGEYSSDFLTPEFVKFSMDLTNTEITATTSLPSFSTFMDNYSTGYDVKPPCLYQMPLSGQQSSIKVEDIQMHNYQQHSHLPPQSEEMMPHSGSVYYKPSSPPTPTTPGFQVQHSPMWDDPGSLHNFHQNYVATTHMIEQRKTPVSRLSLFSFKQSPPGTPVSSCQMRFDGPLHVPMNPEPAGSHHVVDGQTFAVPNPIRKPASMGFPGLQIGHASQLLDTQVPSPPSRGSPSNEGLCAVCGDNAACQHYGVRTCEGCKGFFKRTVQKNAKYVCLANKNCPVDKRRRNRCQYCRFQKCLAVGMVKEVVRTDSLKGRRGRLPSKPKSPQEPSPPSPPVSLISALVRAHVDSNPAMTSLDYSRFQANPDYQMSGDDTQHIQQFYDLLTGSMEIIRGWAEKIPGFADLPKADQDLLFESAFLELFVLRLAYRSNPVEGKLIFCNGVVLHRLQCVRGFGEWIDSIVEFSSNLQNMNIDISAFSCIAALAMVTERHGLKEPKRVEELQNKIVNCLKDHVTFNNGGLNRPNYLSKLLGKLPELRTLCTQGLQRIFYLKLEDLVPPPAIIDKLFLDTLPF
How it was run: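 Reporter transcript induction, measured by RT-PCR with fluorescent labelling, HpaI digestion and capillary electrophoresis, after 24 hr dosing of human HepG2 cells transiently expressing an exogenous NR-Gal4 fusion with GAL4-UAS-driven reporters; DMSO as baseline.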

[7] = target: human Peroxisome Proliferator-activated Receptor alpha (PPARa), PPARA (gene 5465) (UniProt Q07869); experiment: ATG_PPARa_TRANS: Attagene TRANS-FACTORIAL HepG2 Assay for human Peroxisome Proliferator-activated Receptor alpha (PPARa) (AID 2283001)
Sequence of human Peroxisome Proliferator-activated Receptor alpha (PPARa), PPARA (gene 5465) (Q07869 whole entry, looked up, the tested form may be a part): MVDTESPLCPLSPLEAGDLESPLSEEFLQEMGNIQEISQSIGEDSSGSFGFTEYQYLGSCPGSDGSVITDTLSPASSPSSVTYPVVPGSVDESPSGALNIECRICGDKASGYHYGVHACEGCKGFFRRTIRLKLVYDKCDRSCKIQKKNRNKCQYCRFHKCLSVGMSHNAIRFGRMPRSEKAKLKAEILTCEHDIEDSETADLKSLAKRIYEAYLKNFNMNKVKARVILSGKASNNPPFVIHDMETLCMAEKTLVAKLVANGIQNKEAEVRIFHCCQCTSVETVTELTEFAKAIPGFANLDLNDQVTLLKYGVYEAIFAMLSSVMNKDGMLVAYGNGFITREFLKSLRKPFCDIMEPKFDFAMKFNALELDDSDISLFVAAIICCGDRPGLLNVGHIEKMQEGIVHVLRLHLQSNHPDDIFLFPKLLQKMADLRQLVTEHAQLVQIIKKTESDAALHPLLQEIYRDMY
How it was run: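 Reporter transcripts quantified by RT-PCR plus capillary electrophoresis after 24 h treatment, fitted upward relative to DMSO. Cells: human HepG2 transiently carrying multiple GAL4-UAS reporter units driven by NR-Gal4 chimeras.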

[8] = target: human Thyroid Receptor alpha (THRa1), THRA (gene 7067) (UniProt P10827); experiment: ATG_THRa1_TRANS: Attagene TRANS-FACTORIAL HepG2 Assay for human Thyroid Receptor alpha (THRa1) (AID 2283014)
How it was run: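 Transient HepG2 transfection, NR-Gal4 chimera driving GAL4-UAS reporters; 24 h compound exposure; total RNA, oligo(dT) RT, PCR, fluorescent primer extension, capillary electrophoresis. Upward direction vs DMSO control.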

[9] = target: Peroxisome proliferator-activated receptor gamma (Homo sapiens) (UniProt P37231); experiment: OT_PPARg_PPARgSRC1_0480: Odyssey Thera (OT) 8-hour Protein-Complementation Assay for Peroxisome Proliferator-activated Receptor Gamma / SRC-1 Co-activator (AID 2283387);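 note: nuclear to cytoplasmic split Venus YFP fluorescence ratio reporting PPARg SRC-1 interaction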
Sequence of Peroxisome proliferator-activated receptor gamma (Homo sapiens) (P37231 whole entry, looked up, the tested form may be a part): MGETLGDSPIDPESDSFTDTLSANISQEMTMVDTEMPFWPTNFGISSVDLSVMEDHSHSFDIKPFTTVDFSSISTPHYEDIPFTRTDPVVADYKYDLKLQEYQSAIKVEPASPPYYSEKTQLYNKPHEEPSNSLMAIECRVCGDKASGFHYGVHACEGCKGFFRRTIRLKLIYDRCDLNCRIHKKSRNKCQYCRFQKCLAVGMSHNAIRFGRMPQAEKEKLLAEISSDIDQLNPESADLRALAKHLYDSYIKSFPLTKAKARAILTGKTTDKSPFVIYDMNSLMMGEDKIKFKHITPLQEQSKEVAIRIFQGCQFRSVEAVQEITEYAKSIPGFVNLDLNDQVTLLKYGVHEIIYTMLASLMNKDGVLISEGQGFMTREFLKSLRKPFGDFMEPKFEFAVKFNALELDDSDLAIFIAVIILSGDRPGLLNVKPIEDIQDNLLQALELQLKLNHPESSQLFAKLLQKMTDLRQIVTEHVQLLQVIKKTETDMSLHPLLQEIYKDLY
How it was run: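 Read-out: 488 nm N/C fluorescence ratio from complemented Venus YFP fragments, ≥350 cells per image, gain-of-signal fitted against DMSO baseline. Fusions of PPARg/SRC-1 with IFP1/IFP2 expressed transiently in HEK293T; compounds applied 8 h.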

[10] = target: Peroxisome proliferator-activated receptor gamma (Homo sapiens) (UniProt P37231); experiment: OT_PPARg_PPARgSRC1_1440: Odyssey Thera (OT) 24-hour Protein-Complementation Assay for Peroxisome Proliferator-activated Receptor Gamma/ SRC-1 Co-activator (AID 2283388);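 note: nuclear to cytoplasmic ratio of reconstituted Venus YFP fluorescence in fixed imaged cells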
How it was run: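 Readout: nuclear-to-cytoplasmic 488 nm fluorescence ratio, ≥350 cells per image, 8 images per well, after 24 h compound exposure of HEK293T expressing PPARg/SRC-1 split-YFP fusions. Activity fitted in positive direction against DMSO.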

[11] = TOX21_p53_BLA_p2_viability: Viability Assessment in the Tox21 HCT-116 p53 Agonism Beta-lactamase Assay, Phase 2 (AID 2283591);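 note: actives lower the ATP signal meaning cytotoxicity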
How it was run: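 Cytotoxicity readout: CellTiter-Glo ATP luminescence, 30 min at room temperature, after the beta-lactamase read. Cells were HCT116 exposed 16 h at 37C to compounds pin-transferred at 217-fold dilution from DMSO stocks.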

[12] = target: Cellular tumor antigen p53 (Homo sapiens) (UniProt P04637); experiment: TOX21_p53_BLA_p2_ratio: Tox21 HCT-116 p53 Agonism Beta-lactamase Assay, Ratio, Phase 2 (AID 2283592)
Sequence of Cellular tumor antigen p53 (Homo sapiens) (P04637 whole entry, looked up): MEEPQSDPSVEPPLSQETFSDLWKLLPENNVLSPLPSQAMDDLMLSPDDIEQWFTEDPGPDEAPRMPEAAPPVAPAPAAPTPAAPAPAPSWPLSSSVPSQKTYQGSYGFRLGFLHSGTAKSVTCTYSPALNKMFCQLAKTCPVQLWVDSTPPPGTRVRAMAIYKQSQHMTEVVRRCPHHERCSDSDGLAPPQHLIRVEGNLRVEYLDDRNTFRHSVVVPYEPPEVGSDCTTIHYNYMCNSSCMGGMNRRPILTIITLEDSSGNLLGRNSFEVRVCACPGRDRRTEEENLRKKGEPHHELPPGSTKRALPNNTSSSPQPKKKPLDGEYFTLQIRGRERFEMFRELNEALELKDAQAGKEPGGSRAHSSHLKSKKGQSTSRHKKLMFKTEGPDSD
How it was run: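 Readout: blue/green (460/530 nm) FRET emission ratio after 2 h CCF4-AM loading at room temperature, excitation 405 nm. HCT116 p53 bla cells, 16 h compound exposure at 37C, 5% CO2; agonist direction fitted against DMSO baseline.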

[13] = TOX21_p53_BLA_p3_viability: Viability Assessment in the Tox21 HCT-116 p53 Agonism Beta-lactamase Assay, Phase 3 (AID 2283593);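 note: cells exposed to compound for 16 h before reading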
How it was run: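 Cellular ATP was quantified by CellTiter-Glo luminescence, read after 30 min at room temperature. Beforehand, HCT116 cells (4000/well) received compound 5 h post-seeding, 217-fold diluted from DMSO, then incubated 16 h at 37C.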

[14] = TOX21_p53_BLA_p4_viability: Viability Assessment in the Tox21 HCT-116 p53 Agonism Beta-lactamase Assay, Phase 4 (AID 2283597);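 note: hits lower the luminescence signal meaning cytotoxicity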
How it was run: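 ATP content by CellTiter-Glo luminescence, 30 min RT, read after the beta-lactamase ratio step. Cells: HCT116, 4000/well, compound added after 5 h, exposure 16 h at 37C. Signal loss = reduced viability.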

[15] = TOX21_p53_BLA_p5_viability: Viability Assessment in the Tox21 HCT-116 p53 Agonism Beta-lactamase Assay, Phase 5 (AID 2283600)
How it was run: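 ATP luminescence (CellTiter-Glo, 30 min, RT) served as the viability read-out, with loss of signal indicating cytotoxicity. Compounds in DMSO were pinned at a 217-fold dilution onto 4000 cells/well and incubated 16 h, 37C.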

[16] = ACEA_ER_AUC_viability: ACEA Biosciences xCELLigence Real-Time Cell Analysis on Estrogen Receptor Agonism for Viability (AID 2283782);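 note: hit means loss of impedance signal meaning reduced cell growth or viability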
How it was run: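 Viability endpoint: reduced impedance area under the curve relative to DMSO, recorded by real-time electrode sensing over ~80 h of continuous exposure. Duplicate plates of T47D in hormone-depleted medium; eight concentrations, 1:4 dilutions, 100 uM maximum.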

[17] = ATG_GAL4_TRANS: Attagene TRANS-FACTORIAL HepG2 Assay for GAL4 (Internal Marker) (AID 2282976); conditions: HepG2 Attagene TRANS GAL4 internal marker reporter
How it was run: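 RT-PCR/capillary electrophoresis readout of reporter mRNA. HepG2, transient MRTU transfection (GAL4-UAS reporters), 24 h compound exposure. Background-control endpoint, positive direction vs DMSO baseline.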

[18] = target: human Peroxisome Proliferator-activated Receptor delta (PPARd), PPARD (gene 5467) (UniProt Q03181); experiment: ATG_PPARd_TRANS: Attagene TRANS-FACTORIAL HepG2 Assay for human Peroxisome Proliferator-activated Receptor delta (PPARd) (AID 2283002)
Sequence of human Peroxisome Proliferator-activated Receptor delta (PPARd), PPARD (gene 5467) (Q03181 whole entry, looked up, the tested form may be a part): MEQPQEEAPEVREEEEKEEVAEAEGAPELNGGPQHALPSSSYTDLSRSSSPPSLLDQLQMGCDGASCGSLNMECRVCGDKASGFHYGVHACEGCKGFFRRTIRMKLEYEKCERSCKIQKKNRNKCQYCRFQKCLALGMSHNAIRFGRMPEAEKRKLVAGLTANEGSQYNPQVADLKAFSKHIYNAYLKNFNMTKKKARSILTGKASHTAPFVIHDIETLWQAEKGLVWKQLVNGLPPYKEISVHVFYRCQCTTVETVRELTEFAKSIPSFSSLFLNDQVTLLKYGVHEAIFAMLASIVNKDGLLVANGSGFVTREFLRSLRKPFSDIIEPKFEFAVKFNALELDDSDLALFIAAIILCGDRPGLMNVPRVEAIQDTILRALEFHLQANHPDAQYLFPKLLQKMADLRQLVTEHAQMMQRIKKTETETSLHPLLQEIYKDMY
How it was run: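 Read-out is induced reporter mRNA, quantified by RT-PCR with fluorescent labelling and capillary electrophoresis after 24 h dosing. Cells are HepG2 transiently carrying multiple GAL4-UAS reporter units driven by exogenous NR-GAL4 chimeras; DMSO serves as baseline.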

[19] = target: human RAR-related Orphan Receptor gamma (RORg), RORC (gene 6097) (UniProt P51449); experiment: ATG_RORg_TRANS: Attagene TRANS-FACTORIAL HepG2 Assay for human RAR-related Orphan Receptor gamma (RORg) (AID 2283011)
Sequence of human RAR-related Orphan Receptor gamma (RORg), RORC (gene 6097) (P51449 whole entry, looked up, the tested form may be a part): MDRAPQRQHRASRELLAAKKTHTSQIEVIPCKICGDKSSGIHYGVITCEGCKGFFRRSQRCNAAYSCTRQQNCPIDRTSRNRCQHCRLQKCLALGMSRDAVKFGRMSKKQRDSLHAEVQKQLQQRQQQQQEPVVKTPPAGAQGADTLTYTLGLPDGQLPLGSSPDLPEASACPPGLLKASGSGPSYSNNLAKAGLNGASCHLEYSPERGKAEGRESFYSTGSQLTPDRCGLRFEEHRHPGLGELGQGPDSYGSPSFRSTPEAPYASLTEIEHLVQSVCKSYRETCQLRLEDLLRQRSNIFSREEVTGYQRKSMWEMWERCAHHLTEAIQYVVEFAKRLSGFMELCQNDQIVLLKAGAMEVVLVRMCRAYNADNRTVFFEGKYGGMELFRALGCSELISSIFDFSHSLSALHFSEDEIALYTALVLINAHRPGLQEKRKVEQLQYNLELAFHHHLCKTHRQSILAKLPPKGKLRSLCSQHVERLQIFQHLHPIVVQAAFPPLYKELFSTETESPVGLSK
How it was run: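 Transient MRTU transfection of HepG2 (TRANS format, exogenous NR-Gal4 chimera). 24 h dosing. Total RNA → oligo(dT) RT → PCR → 6-FAM labelling → HpaI cut → CE. Gain vs DMSO.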

[20] = target: human Vitamin D Receptor (VDR), VDR (gene 7421) (UniProt P11473); experiment: ATG_VDR_TRANS: Attagene TRANS-FACTORIAL HepG2 Assay for human Vitamin D Receptor (VDR) (AID 2283022)
Sequence of human Vitamin D Receptor (VDR), VDR (gene 7421) (P11473 whole entry, looked up, the tested form may be a part): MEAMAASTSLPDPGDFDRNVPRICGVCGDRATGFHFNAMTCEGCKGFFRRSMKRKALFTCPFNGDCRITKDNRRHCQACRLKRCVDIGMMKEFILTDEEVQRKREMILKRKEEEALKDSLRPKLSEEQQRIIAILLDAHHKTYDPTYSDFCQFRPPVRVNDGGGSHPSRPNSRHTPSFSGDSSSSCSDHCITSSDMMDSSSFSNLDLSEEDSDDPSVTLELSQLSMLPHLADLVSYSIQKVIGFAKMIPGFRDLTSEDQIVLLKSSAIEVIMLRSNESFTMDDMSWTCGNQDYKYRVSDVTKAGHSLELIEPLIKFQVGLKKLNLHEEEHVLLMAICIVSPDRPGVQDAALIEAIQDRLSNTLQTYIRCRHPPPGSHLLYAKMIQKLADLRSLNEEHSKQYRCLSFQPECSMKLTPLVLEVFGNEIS
How it was run: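 RT-PCR/capillary electrophoresis read-out of reporter mRNA induction in transiently transfected HepG2; 24 h dosing; chimeric NR-Gal4 (TRANS format); gain-of-signal fit against DMSO baseline.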

Measured: AC50

CC(Cc1ccc(C(C)(C)C)cc1)CN1C[C@@H](C)O[C@@H](C)C1 (stereo partly drawn)
active: [6] 33.4 µM | [13] 46.1 µM | [16] 89.5 µM
not listed: [17] | [18] | [19] | [20]
inactive: all other assays above

C=C(Cl)Cl
inactive: [2] | [17] | [4] | [5] | [6] | [18] | [19] | [11] | [14] | [15]

N#CCNCC#N
inactive: [3] | [17] | [6] | [7] | [18] | [19] | [20] | [12] | [16]

Nc1cc(Cl)cc(Cl)c1
not listed: [2] | [4] | [12] | [17] | [18] | [19]
inactive: all other assays above

CC(C)(Cl)Cl
not listed: [1] | [6] | [8] | [11] | [14] | [19] | [20]
inactive: all other assays above

COc1cc(OC)c(OC)cc1C=O
inactive: [3] | [17] | [6] | [20] | [11] | [12] | [13] | [14] | [15]

CCCOC(=O)c1ccccc1C(=O)OCCC
not listed: [2] | [9] | [10] | [16] | [17] | [20]
inactive: all other assays above

N#CCCCl
inactive: [2] | [17] | [7] | [19] | [20] | [11] | [12] | [13] | [14] | [15]

COCC(=O)N(c1c(C)cccc1C)N1CCOC1=O
inactive: [1] | [2] | [3] | [17] | [18] | [11] | [12] | [13]

CN(C)CCC#N
not listed: [1] | [2] | [6] | [9] | [10] | [13] | [18]
inactive: all other assays above

CC(C)C(=O)Cl
inactive: [1] | [3] | [7] | [18] | [20] | [16]

O=C(NC(=O)c1c(F)cccc1F)Nc1ccc(Oc2ccc(C(F)(F)F)cc2Cl)cc1F
not listed: [2] | [6] | [16] | [17] | [19]
inactive: all other assays above

C=CCO
inactive: [3] | [7] | [18] | [13] | [15]

[CH3][Sn]([CH3])([Cl])[Cl]
active: [16] 21.3 µM
inactive: [2] | [3] | [4] | [5] | [6] | [18] | [19] | [20] | [9] | [10]

CC(C)CCCCCCCOC(=O)c1ccccc1C(=O)OCCCCCCCC(C)C
inactive: [1] | [3] | [17] | [19] | [8] | [12] | [16]

CC[N+](=O)[O-]
not listed: [1] | [3] | [4] | [5] | [14] | [16] | [17] | [19]
inactive: all other assays above

c1ccc(Nc2ccc3ccccc3c2)cc1
active: [11] 63.2 µM | [14] 73.9 µM and 83 µM | [16] 87.1 µM
inactive: [1] | [2] | [3] | [5] | [6] | [7] | [18] | [8] | [11] | [13] | [15]

CCOC(=O)NC(=S)Nc1ccccc1NC(=S)NC(=O)OCC
inactive: [6] | [7] | [18] | [8] | [20] | [9] | [10] | [13] | [14] | [15]
active: [12] 59.6 µM

c1ccc2c(c1)CCCC2
not listed: [2] | [4] | [6] | [7] | [8] | [18]
inactive: all other assays above

CNC(=O)Oc1cc(C)c(SC)c(C)c1
inactive: [1] | [2] | [5] | [6] | [7] | [18] | [8] | [20]

CCOP(=O)(OCC)Oc1ccc([N+](=O)[O-])cc1
not listed: [6] | [7] | [12] | [16] | [17] | [19]
inactive: all other assays above
